# High-throughput results (PubChem BioAssay)
# RecA intein inh – inhibitors of M. tuberculosis RecA intein splicing; P9WHJ3; AID 2221; inhibition, % (no concentration beside the values); hit rate 0.75% among 290,000; cell-free RecA intein splicing, fluorescence; in the data active means inhibition above about 30%;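 further: 0% = vehicle wells and 100% = reference inhibitor control wells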
# Target sequence (P9WHJ3 whole entry, looked up): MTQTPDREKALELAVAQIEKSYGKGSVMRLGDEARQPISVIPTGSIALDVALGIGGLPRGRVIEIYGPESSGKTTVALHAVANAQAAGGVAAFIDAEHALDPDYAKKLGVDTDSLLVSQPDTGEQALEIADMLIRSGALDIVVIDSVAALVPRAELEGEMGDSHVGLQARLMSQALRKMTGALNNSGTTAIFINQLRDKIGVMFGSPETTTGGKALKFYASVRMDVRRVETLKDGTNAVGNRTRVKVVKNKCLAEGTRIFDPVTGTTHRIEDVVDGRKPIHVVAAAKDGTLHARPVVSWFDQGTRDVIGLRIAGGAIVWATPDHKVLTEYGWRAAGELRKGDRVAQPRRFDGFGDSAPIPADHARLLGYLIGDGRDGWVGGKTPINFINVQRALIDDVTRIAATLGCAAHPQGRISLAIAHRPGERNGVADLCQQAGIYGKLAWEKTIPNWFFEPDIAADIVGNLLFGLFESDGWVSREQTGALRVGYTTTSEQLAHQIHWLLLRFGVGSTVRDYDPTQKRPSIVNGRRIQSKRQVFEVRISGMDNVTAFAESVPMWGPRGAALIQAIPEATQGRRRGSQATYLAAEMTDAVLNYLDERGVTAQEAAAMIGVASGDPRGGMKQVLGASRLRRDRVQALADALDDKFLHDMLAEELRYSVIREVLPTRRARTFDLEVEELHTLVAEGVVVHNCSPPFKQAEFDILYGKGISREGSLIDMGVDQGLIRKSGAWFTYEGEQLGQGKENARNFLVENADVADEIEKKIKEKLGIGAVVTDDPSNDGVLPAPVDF
# SARS 3CLpro inh – SARS-CoV 3CLpro protease inhibition; hit rate 0.14% among 290,000; P0C6X7; inhibition, % at 6 µM; recombinant SARS-CoV 3CLpro, quenched FRET peptide cleavage; in the data active means inhibition above about 12%
# VHR inh abs – inhibitors of human VHR1 phosphatase (DUSP3); inhibition, % at 13.3 µM; hit rate 0.52% among 290,000; recombinant VHR phosphatase, pNPP absorbance; in the data active means inhibition above about 50%
# CCHF vOTU inh – CCHFV vOTU protease inhibition; Pep-AMC fluorescence; hit rate 0.55% among 370,000; inhibition, % at 11.5 µM; AID 651958; in the data active means inhibition above about 30%; further: 0% = vehicle wells with enzyme and 100% = no enzyme wells
# Starred values were filed as active, the others as inactive; / = not tested or not shown. Compounds with a hit are over-represented: about 1.5% of the library has one in this group of screens.
SMILES,RecA intein inh,SARS 3CLpro inh,VHR inh abs,CCHF vOTU inh
CC1=CC(c2ccccc2)n2nc(N3C(=O)C4CC=CCC4C3=O)nc2N1 (stereo not given),-11,-1,57*,-167
O=C1c2ccccc2C(=O)c2cc(S(=O)(=O)Nc3ccccc3)ccc21,32*,4,-2,20
COc1cc(CC(=O)N2c3ccccc3N=C(c3ccccc3)C2C(=O)NCc2ccccc2)cc(OC)c1 (stereo not given),/,/,/,1
C=CCc1ccc(O)c(-c2ccc(O)c(CC=C)c2)c1,26,3,-6,11
Cc1nc(SCC(=O)c2cccs2)c2oc3ccccc3c2n1,-2,4,56*,6
CCOc1ccc(-c2cc(C(=O)OC)nc3c2c(=O)n(C)c(=O)n3C)cc1,-2,-2,21,-54
CCc1nc2ccc(C(=O)N3CCCC(C(N)=O)C3)cn2c1N(C)Cc1ccc(OC)cc1 (stereo not given),/,/,/,1
C=CC1=C2C=C(C3CC3)N(CCCN(CC)CC)C=C2C(=O)C(C)(OC(=O)c2ccco2)C1=O (stereo not given),12,/,/,17
CCc1ccc(/C=C/C(=O)C2C(=O)c3ccccc3C2=O)cc1,33*,5,-8,16
CC(C)CN1C=C2C(=O)C(C)(OC(=O)C3CCCC3)C(=O)C=C2C=C1c1ccsc1 (stereo not given),10,/,15,4
COc1ccc(-c2cc(-c3ccccc3)nc(NN)n2)cc1OC,-4,-2,54*,0
CCOc1ccccc1NC(=O)CNC(=O)N1CC(=O)Nc2ccccc21,0,-5,51*,17
Cc1cc(C)n(/N=C/c2ccc(C(C)C)cc2)c(=O)c1C#N,-2,2,51*,2
O=C1/C(=C/c2ccc([N+](=O)[O-])cc2)Oc2cc(O)ccc21,-129,-2,57*,-3
Cc1cccc(C(C)C)c1NC(=O)C(C)OC(=O)Cn1cnc2c1c(=O)n(C)c(=O)n2C (stereo not given),-3,/,/,-2
O=C(c1cnc(Cc2c[nH]c3ccccc23)c(I)c1)N1CCOCC1,/,/,/,-3
O=C(N/N=C/c1ccc(OC(=O)c2cccs2)cc1)c1ccccn1,5,-5,53*,0
COc1ccccc1N1CCN(CC(=O)c2c(C)n(C)c3ccccc23)CC1,0,0,20,-7
CN1CCC(NC(=O)Cc2c(F)cccc2Cl)CC1,1,0,-14,8
COc1ccc(S(=O)(=O)Cc2ccc(C(=O)NCc3ccccc3)o2)cc1,-1,-1,-18,-1
Cc1[nH]n(-c2ccccc2)c(=O)c1/C=N/NC(=O)c1cccc([N+](=O)[O-])c1,/,-4,28,10
CCOC(=O)C1=C(C)N(CCCC(=O)O)C(=O)NC1c1ccc(C(F)(F)F)cc1 (stereo not given),-1,/,/,1
Cc1cccc(-n2ncc3c(NC(C)C)ncnc32)c1,1,-3,9,-2
COc1cc(-c2[nH]nc3c2C(c2ccoc2)C(C#N)=C(N)O3)cc(OC)c1OC (stereo not given),/,2,44,11
Cc1ccccc1CNS(=O)(=O)c1csc(C(N)=O)c1,7,3,56*,1
SMILES,RecA intein inh,SARS 3CLpro inh,VHR inh abs,CCHF vOTU inh
COc1ccc(C=CC(=O)c2c(N)n(C)c(=O)n(C)c2=O)cc1,/,/,/,5
Cc1ccc(S(=O)(=O)N2c3ccccc3OCC2c2ccccc2)cc1 (stereo not given),-1,1,13,-2
Cc1cccn2c(=O)c(/C=C(\C#N)C(=O)NCc3ccco3)c(N3CCCC(C)C3)nc12 (stereo not given),-1,1,55*,4
Cc1cccc2c(=O)c(C(=O)NCCCN3CCOCC3)c[nH]c12,0,1,53*,1
Cc1cc(S(=O)(=O)NC2CC(C)(C)NC(C)(C)C2)c(Cl)cc1Cl,1,-8,60*,-10
O=C(Nc1nnc(SCc2c(Cl)cccc2Cl)s1)c1ccc2ncsc2c1,12,-1,80,/
Cn1c(SCC(=O)Nc2ccc3nc(SCC(=O)N4CCCC4)sc3c2)nnc1-c1ccc(N)cc1,/,1,52*,/
COCCN1C(=O)C(CC(=O)Nc2ccc(C(C)=O)cc2)SC1=Nc1ccccc1 (stereo not given),/,4,57*,8
CCn1nc(NS(=O)(=O)c2ccccc2[N+](=O)[O-])c2cc3ccc(C)cc3nc21,-2,3,11,/
CC(=O)C1=C(C)Nc2ncnn2C1c1cccc(OCc2ccccc2)c1 (stereo not given),-2,0,53*,15
COc1ccc2cc3[n+](cc2c1O)CCc1cc2c(cc1-3)OCO2,/,/,/,101*
CN1C(=O)CC(Nc2cccc3cccc(N)c23)C1=O (stereo not given),-1,-3,58*,/
COc1ccccc1NS(=O)(=O)c1ccc(N/N=C/C=C/c2ccccc2[N+](=O)[O-])c([N+](=O)[O-])c1,1,-2,-15,-1
Cc1cc(C(=O)NCCCOC(C)C)c2ccccc2n1,0,-2,50*,-17
CC(C)CCNc1nc(-c2ccco2)c2c(c1C#N)CCCC2,-3,-1,59*,-2
CCn1ncc(CN2CCC(Oc3cc(C(=O)NC4CC4)ccc3OC)CC2)c1C,2,-2,9,-18
Cc1ccc2nc3c(cc(C(=O)NC4CCCC4)c(=N)n3C3CCCCC3)c(=O)n2c1,-396,2,58*,-75
CCOc1ccc(-c2[nH]nc3c2C(c2cccnc2)C(C#N)=C(N)O3)cc1 (stereo not given),/,-3,14,8
CC(C(=O)N/N=C/c1ccc(N(C)C)c(Br)c1)N(c1ccccc1)S(C)(=O)=O (stereo not given),/,-1,50*,16
COC(=O)CSc1nnc(-c2ccc(OC)cc2OC)o1,-2,-2,27,-9
CCn1c(C)cc2c(c1=O)C(c1ccc3c(c1)OCO3)C(C#N)=C(N)O2 (stereo not given),0,2,13,-7
CC(C)(C)OC(=O)NCc1ccc(NC(=O)c2nc[nH]c2C(=O)N[C@@H](Cc2ccccc2)C(=O)OCc2ccccc2)cc1,2,/,-5,16
Cc1ccc(NC(=O)C2C3C=CC4(O3)C2C(=O)N(CCCN2CCCC2)C4C(=O)NC2CCCCC2)cc1Cl (stereo not given),/,-5,53*,1
CC(C)CNC(=O)c1ccc(Cl)c(Cl)c1,5,-2,-6,-7
Cc1ccc(C(=O)c2c3ccccc3[n+]([O-])n2[C@@H](C)C(N)=O)cc1,0,/,/,17
SMILES,RecA intein inh,SARS 3CLpro inh,VHR inh abs,CCHF vOTU inh
O=C1NC(c2cccc3ccccc23)Nc2ccccc21 (stereo not given),/,/,/,-12
COc1ccc(C(=O)c2cc3c(cc2[N+](=O)[O-])OCCO3)cc1,-43,0,13,-2
CCCCNc1nc(=S)n(-c2ccccc2)c(C)c1C(C)=O,-3,-3,22,19
COc1ccc(OCC(O)COc2ccc(C(=O)O)cc2)cc1 (stereo not given),-1,0,51*,-4
CSCCC(NC(=O)COc1ccccc1)C(=O)NCC(C)(C)N1CCOCC1 (stereo not given),/,/,/,-5
CSCC[C@H](N)C(=O)NCC1CCC(C(=O)Nc2ccc3c(c2)OCO3)CC1 (stereo not given in full),/,2,29,0
Cc1cc(NCc2ccccc2)n2ncc(-c3ccccc3)c2n1,6,0,55*,-3
NC(=O)c1ccsc1NC(=O)CCS(=O)(=O)c1ccc(Cl)cc1,/,/,/,-9
CCN(CC)c1ccc(NC(=O)CCS(=O)(=O)c2ccc(Br)cc2)c(C)c1,-9,1,52*,5
Cc1ccc(N=C2SC(C(=O)Nc3ccc(OC(F)(F)F)cc3)C(N)=C2C(=O)Nc2c(C)cc(C)cc2C)cc1 (stereo not given),/,9,28,30*
